Source: publication PMC3218832

Columns and labels:
Assay in all cases: protein binding microarray; high values mean tight binding
Details in all cases: dsDNA, one strand shown
RELARELA (p65 homodimer) = RELARELA (p65 homodimer) (Homo sapiens, UniProt Q04206 1-307)
p50p50 homodimer = p50p50 homodimer (Homo sapiens, UniProt P19838 7-356)
p52p52 homodimer = molecular target: T1, p52p52 homodimer (Homo sapiens, UniProt Q00653 4-332)
T1 sequence: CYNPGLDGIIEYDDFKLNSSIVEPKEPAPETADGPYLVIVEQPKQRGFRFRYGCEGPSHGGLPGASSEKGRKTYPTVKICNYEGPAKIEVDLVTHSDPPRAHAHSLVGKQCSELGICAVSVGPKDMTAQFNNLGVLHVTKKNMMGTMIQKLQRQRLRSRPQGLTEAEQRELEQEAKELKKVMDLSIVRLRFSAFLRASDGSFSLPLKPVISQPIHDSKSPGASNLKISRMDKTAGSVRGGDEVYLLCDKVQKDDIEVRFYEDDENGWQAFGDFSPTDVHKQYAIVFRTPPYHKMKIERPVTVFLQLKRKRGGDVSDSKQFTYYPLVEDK

[1] = molecular target: RELA (p65) subunit of heterodimer;p50 subunit (Homo sapiens;Homo sapiens, UniProt Q04206;P19838 1-307;7-356)
[2] = molecular target: RELA (p65) subunit of heterodimer;p52 subunit (Homo sapiens;Homo sapiens, UniProt Q04206;Q00653 1-307;4-332)
RELB subunit;p50 subunit = RELB subunit;p50 subunit (Homo sapiens;Homo sapiens, UniProt Q01201;P19838 120-401;7-356)
RELB subunit;p52 subunit = molecular target: T2, RELB subunit;p52 subunit (Homo sapiens;Homo sapiens, UniProt Q01201;Q00653 120-401;4-332)
T2 sequence 1: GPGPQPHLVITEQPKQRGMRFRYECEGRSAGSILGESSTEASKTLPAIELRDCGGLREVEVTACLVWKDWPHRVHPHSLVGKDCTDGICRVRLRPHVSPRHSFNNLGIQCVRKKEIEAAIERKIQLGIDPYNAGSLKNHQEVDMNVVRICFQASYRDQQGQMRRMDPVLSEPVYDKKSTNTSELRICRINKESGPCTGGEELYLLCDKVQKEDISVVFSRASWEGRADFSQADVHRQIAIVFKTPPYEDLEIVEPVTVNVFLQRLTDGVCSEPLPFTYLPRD
T2 sequence 2: T1 sequence

[3] = molecular target: C-Rel subunit;p50 subunit (Homo sapiens;Homo sapiens, UniProt Q04864;P19838 1-285;7-356)
[4] = molecular target: T3, C-Rel subunit;p52 subunit (Homo sapiens;Homo sapiens, UniProt Q04864;Q00653 1-285;4-332)
T3 sequence 1: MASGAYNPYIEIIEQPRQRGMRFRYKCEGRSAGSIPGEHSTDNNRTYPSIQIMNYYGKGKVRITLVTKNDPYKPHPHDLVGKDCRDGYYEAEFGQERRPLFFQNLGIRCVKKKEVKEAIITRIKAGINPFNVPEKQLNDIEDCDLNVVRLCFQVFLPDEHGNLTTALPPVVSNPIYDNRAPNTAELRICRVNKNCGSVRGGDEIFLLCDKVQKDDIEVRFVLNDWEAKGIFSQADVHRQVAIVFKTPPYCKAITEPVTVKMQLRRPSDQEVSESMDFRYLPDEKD
T3 sequence 2: T1 sequence

p50p50 homodimer, sequence (P19838 7-356): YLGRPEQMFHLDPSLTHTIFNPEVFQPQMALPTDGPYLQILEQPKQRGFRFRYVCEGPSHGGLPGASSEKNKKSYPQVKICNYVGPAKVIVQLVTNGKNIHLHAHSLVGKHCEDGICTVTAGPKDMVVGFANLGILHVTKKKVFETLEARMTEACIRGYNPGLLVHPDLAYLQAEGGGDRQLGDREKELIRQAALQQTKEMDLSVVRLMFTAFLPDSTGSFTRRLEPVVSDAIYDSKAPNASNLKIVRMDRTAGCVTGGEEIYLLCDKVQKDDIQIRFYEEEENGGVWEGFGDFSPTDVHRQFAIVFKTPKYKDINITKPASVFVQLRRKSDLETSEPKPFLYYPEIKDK
RELA (p65) subunit of heterodimer;p50 subunit, sequence (Q04206 1-307, chain 1 of 2): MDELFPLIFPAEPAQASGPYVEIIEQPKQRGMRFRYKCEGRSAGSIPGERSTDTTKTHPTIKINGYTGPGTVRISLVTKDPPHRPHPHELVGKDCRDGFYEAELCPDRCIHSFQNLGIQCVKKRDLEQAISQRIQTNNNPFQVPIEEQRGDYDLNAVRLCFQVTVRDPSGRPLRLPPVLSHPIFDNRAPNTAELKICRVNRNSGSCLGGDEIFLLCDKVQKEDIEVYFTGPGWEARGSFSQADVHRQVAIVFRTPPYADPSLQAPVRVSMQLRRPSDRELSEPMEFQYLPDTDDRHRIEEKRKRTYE
RELA (p65) subunit of heterodimer;p50 subunit, sequence (P19838 7-356, chain 2 of 2): as the sequence (P19838 7-356) above
RELARELA (p65 homodimer), sequence (Q04206 1-307): as the sequence (Q04206 1-307, chain 1 of 2) above

Sequence | binding signal (RELARELA (p65 homodimer)) [z-score] | binding signal (p50p50 homodimer) [z-score] | binding signal (p52p52 homodimer) [z-score] | binding signal [1] [z-score] | binding signal [2] [z-score] | binding signal (RELB subunit;p50 subunit) [z-score] | binding signal (RELB subunit;p52 subunit) [z-score] | binding signal [3] [z-score] | binding signal [4] [z-score]
GGATACCCCCC | 0.633 | 1.23 | 1.22 | 1.77 | 1.48 | 1.06 | 1.52 | 1.14 | 1.54
GAGTTGGCCCT | -0.84 | -1.24 | -0.495 | -0.546 | -0.734 | -0.243 | -0.397 | -0.778 | -0.623
GAGGGAGCCCT | -0.902 | -0.904 | -0.464 | -0.859 | -0.736 | -0.793 | -0.682 | -1.28 | -0.682
CAGAATTCCCC | 3.2 | 1.49 | 2.61 | 2.25 | 2.29 | 2.26 | 2.21 | 1.73 | 2.61
CAGTAATTCCC | 2.18 | 0.948 | 0.804 | 1.12 | 0.865 | 0.722 | 0.71 | 1.31 | 1.05
AGAGATCCCCC | -0.101 | 1.31 | 1.28 | 2.02 | 1.56 | 1.82 | 1.98 | 1.37 | 1.47
AAGGTAGCCCC | -0.468 | 0.424 | 0.109 | -0.162 | 0 | 0.152 | 0.184 | 0.249 | 0.217
GAGGTGACCCC | -0.476 | -0.386 | -0.328 | -0.534 | -0.428 | -0.385 | -0.19 | -0.788 | -0.26
AAGTTCACCCC | -0.0981 | 0.184 | 0.0438 | -0.0301 | -0.0961 | 0.292 | 0.317 | 0.451 | 0.174
GGATGATTCCT | 0.0919 | -1.32 | -0.648 | -0.708 | -0.749 | -0.941 | -0.913 | -0.706 | -0.54
AGGTAGGCCCT | -0.932 | -0.756 | -0.535 | -0.978 | -0.63 | -0.647 | -0.561 | -1.13 | -0.598
GGGAACGCCCT | 0.932 | -0.126 | 0.394 | 0.492 | 0.418 | -0.197 | 0.214 | 0.154 | 0.403
CAAGGCCCCCT | -1.53 | 0.645 | 0.212 | 0.0559 | 0.254 | 0.314 | 0.508 | -0.126 | -0.139
GAAAGTGCCCC | 0.518 | 0.277 | 0.105 | 0.655 | 0.365 | 0.443 | 0.479 | 0.607 | 0.511
CGGTACTCCCT | 0.445 | 0.837 | 0.708 | 0.515 | 0.425 | 0.724 | 0.415 | 0.323 | 0.382
